Drawing on PubChem BioAssay, this text covers differential viability (reversal) and viability for 40 compounds.

Calls of active or inactive are those of the source.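 Rule for the calls: active = viability loss from added drug above about 55%, and viability with drug at most 40%, in both replicates (limit read from the data, passing the limit was not always enough); inconclusive = both conditions met in only one replicate; inactive = neither replicate meets both conditions.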

A short description of the first assay: reversal of MRP1-mediated doxorubicin resistance, pilot screen, H69AR cells, doxorubicin co-treatment (AID 601). To be noted: H69AR cells + 2 uM doxorubicin, CellTiter-Glo, 72 h; at 10 µM; stronger effect = higher value. (Cellular ATP, detected with luciferase, serves as a proxy for viable cell number.)
For the compound `COc1ccc(C(=O)Nn2c(SCC(=O)NCC3CCCO3)nc3ccccc3c2=O)cc1` (stereo not given), the differential viability (reversal) is 9.29% (inactive).
For the compound `COc1ccc(Cc2nnc3n2N=C(c2cc4ccccc4o2)CS3)cc1OC`, the differential viability (reversal) is -20% (inactive).
With `CC1(C)OC(=O)N(c2cccnc2)C1(C)O` (stereo not given), the differential viability (reversal) is 11.6% (inactive).
Same read-out and setting: with `O=c1/c(=C/c2ccco2)sc2nc(-c3ccccc3Br)nn12` the figure was 4.5% (inactive).
For the compound `CC1Cc2ccccc2N1C(=O)CSc1nc2ccccc2n1CC(=O)N1CCOCC1` (stereo not given), the differential viability (reversal) was 7% (inactive).
Still for that read-out and setting: for `Cc1oc(-c2ccccc2F)nc1CS(=O)(=O)CC(=O)N1CCCCCC1` the value was 13.4% (inactive); for `O=C(NCc1cccnc1)c1ccc(Cl)c(Cl)c1`, 9.16% (inactive).
The same measure, in the same setting: for `COc1cccc(C(=O)Nc2ccc(NC(C)=O)cn2)c1` the value was 12.5% (inactive); for `CCN(C(=O)CN1CCN(c2ccccc2OC)CC1)c1c(N)n(Cc2ccccc2)c(=O)[nH]c1=O`, 9.64% (inactive); for `CCOC(=O)n1c(SCC(=O)N(CC)CC)nc2ccccc21`, 15.7% (inactive).
For the compound `CCOC(=O)C1CCN(c2c(NC3CCCCCCC3)c(=O)c2=O)CC1`, the differential viability (reversal) is 8.71% (inactive).
On the same count and under the same terms, with `CCOC(=O)NC(=O)CSc1nnnn1-c1ccc(Cl)cc1` the figure was 20.4% (inactive); with `COc1cccc(-n2c(C)nc3c(cnn3-c3ccc(Cl)cc3)c2=O)c1`, -1.66% (inactive).
With `CN(CC(O)COCc1cccs1)C1CCCCC1` (stereo not given), the differential viability (reversal) was 10.9% (inactive).
`O=C(O)CSc1ccc2ccccc2n1`: the differential viability (reversal) is 9.33% (inactive).
Still for that read-out and setting: for `CN(C)Cc1c(O)ccc2oc(Cc3ccccc3)cc12` the value was 11% (inactive); for `COC(=O)c1[nH]c(C)c(/C(O)=C2\C(=O)C(=O)N(CCN(C)C)C2c2ccccc2OC)c1C` (stereo not given), 1.34% (inactive).
Take `CC1(C)Cc2c(sc3c2c(=N)n(Cc2ccco2)c(=O)n3Cc2ccccc2)CO1`: the differential viability (reversal) was 28.9% (inactive).
For `CCn1nnnc1SCC(=O)N1CCOCC1`, the differential viability (reversal) is 11.3% (inactive).
For the compound `CN(C)c1ccc(C=Nc2ccc(N(C)C)cc2)cc1`, the differential viability (reversal) is -7.71% (inactive).
As to `CCCC(=O)Nc1ccc(OCC(=O)OC)cc1`, the differential viability (reversal) was 5.34% (inactive).
The same measure, in the same setting: with `CCn1cc(C(=O)NCCN(C)CCc2ccccc2)c(=O)c2cc(S(=O)(=O)N(C)C)ccc21` the figure was 1.48% (inactive); with `COc1cccc(-c2cc(C(=O)N3CCCc4ccccc43)no2)c1`, 5.08% (inactive); with `O=C(Cn1c(NCCO)nc2ccccc21)c1ccccc1`, 3.85% (inactive).
As for `CCOC(=O)N1CCC(N2C(=O)c3ccccc3C2Nc2cccnc2)CC1` (stereo not given), the differential viability (reversal) is 0.11% (inactive).
Same read-out and setting: for `CCCCCCNS(=O)(=O)c1ccc(Cl)s1` the value was 1.29% (inactive); for `COC(=O)c1cc(=O)n2c(-c3ccc(OC)cc3)csc2n1`, 10.6% (inactive); for `COC(=O)/C=c1/s/c(=C(/C#N)C(=O)N2CCOCC2)n(-c2ccccc2)c1=O`, -10.8% (inactive).
Turning to `CCOc1ccc2[nH]cc(C(=O)N3CCN(CC)CC3)c(=O)c2c1`, the differential viability (reversal) is -14.2% (inactive).
The same measure, in the same setting: with `CCCCN(CCCNC(=O)C1CCN(S(=O)(=O)CC)CC1)c1ccccc1` the figure was -1.6% (inactive); with `COc1ccc(-c2nnn(CCc3nn[nH]n3)n2)cc1OC`, -3.76% (inactive); with `CCCCC(=NCCO)C1=C(O)C(C(=O)OC)C(C)(C)CC1=O` (stereo not given), -0.975% (inactive).
Same read-out and setting: with `COC1CCCCC1NS(=O)(=O)c1ccccc1` (stereo not given) the figure was 1.47% (inactive); with `Nc1c(N2CCCCC2)c(=O)[nH]c(=O)n1-c1ccccc1`, 13.9% (inactive); with `O=C(CN1C(=O)CCSc2ccccc21)Nc1ccc2c(c1)OCO2`, 0.09% (inactive).
Still for that read-out and setting: for `Cc1cc(C)c2oc(=O)cc(CN3CCOCC3)c2c1` the value was 3.58% (inactive); for `OCc1nc2ccccc2n1CCCOc1ccccc1`, 16.7% (inactive).
Take `CC(C)(C)c1ccc2c(c1)OCC(C(=O)O)O2` (stereo not given): the differential viability (reversal) is 9.5% (inactive).
Still for that read-out and setting: for `O=C1C2C3C=CC(C3=C3CCCCC3)C2C(=O)N1c1ccccc1` (stereo not given) the value was 1.16% (inactive).
For `CCCN1C(=O)c2cc(C(=O)O)ccc2C1O` (stereo not given), the differential viability (reversal) is 18.7% (inactive).

Still in this assay, the particulars now being: H69AR cells + 2 uM doxorubicin, CellTiter-Glo, 72 h; measured here: viability with 2 uM doxorubicin; at 10 µM; stronger effect = lower value.
For the compound `COc1ccc(C(=O)Nn2c(SCC(=O)NCC3CCCO3)nc3ccccc3c2=O)cc1` (stereo not given), the viability came out at 74.5%.
Still for that read-out and setting: with `COc1ccc(Cc2nnc3n2N=C(c2cc4ccccc4o2)CS3)cc1OC` the figure was 55%; with `CC1(C)OC(=O)N(c2cccnc2)C1(C)O` (stereo not given), 80%.
The same measure, in the same setting: with `O=c1/c(=C/c2ccco2)sc2nc(-c3ccccc3Br)nn12` the figure was 87.9%; with `CC1Cc2ccccc2N1C(=O)CSc1nc2ccccc2n1CC(=O)N1CCOCC1` (stereo not given), 90.8%; with `Cc1oc(-c2ccccc2F)nc1CS(=O)(=O)CC(=O)N1CCCCCC1`, 87.1%.
For the compound `O=C(NCc1cccnc1)c1ccc(Cl)c(Cl)c1`, the viability was 87.7%.
Same read-out and setting: for `COc1cccc(C(=O)Nc2ccc(NC(C)=O)cn2)c1` the value was 93.2%; for `CCN(C(=O)CN1CCN(c2ccccc2OC)CC1)c1c(N)n(Cc2ccccc2)c(=O)[nH]c1=O`, 90.8%.
On the same count and under the same terms, for `CCOC(=O)n1c(SCC(=O)N(CC)CC)nc2ccccc21` the value was 85.7%.
`CCOC(=O)C1CCN(c2c(NC3CCCCCCC3)c(=O)c2=O)CC1`: the viability was 71%.
The same measure, in the same setting: for `CCOC(=O)NC(=O)CSc1nnnn1-c1ccc(Cl)cc1` the value was 85.7%; for `COc1cccc(-n2c(C)nc3c(cnn3-c3ccc(Cl)cc3)c2=O)c1`, 78%; for `CN(CC(O)COCc1cccs1)C1CCCCC1` (stereo not given), 95.4%.
Same read-out and setting: with `O=C(O)CSc1ccc2ccccc2n1` the figure was 80.7%; with `CN(C)Cc1c(O)ccc2oc(Cc3ccccc3)cc12`, 80%.
For `COC(=O)c1[nH]c(C)c(/C(O)=C2\C(=O)C(=O)N(CCN(C)C)C2c2ccccc2OC)c1C` (stereo not given), the viability amounted to 82.9%.
On to `CC1(C)Cc2c(sc3c2c(=N)n(Cc2ccco2)c(=O)n3Cc2ccccc2)CO1`, for which the viability was determined as 43%.
Consider `CCn1nnnc1SCC(=O)N1CCOCC1`, for which the viability worked out at 86.3%.
In the case of `CN(C)c1ccc(C=Nc2ccc(N(C)C)cc2)cc1`, the viability was found to be 78.1%.
Consider `CCCC(=O)Nc1ccc(OCC(=O)OC)cc1`, for which the viability is 93.6%.
On the same count and under the same terms, with `CCn1cc(C(=O)NCCN(C)CCc2ccccc2)c(=O)c2cc(S(=O)(=O)N(C)C)ccc21` the figure was 79.8%; with `COc1cccc(-c2cc(C(=O)N3CCCc4ccccc43)no2)c1`, 87.4%.
Same read-out and setting: for `O=C(Cn1c(NCCO)nc2ccccc21)c1ccccc1` the value was 101%; for `CCOC(=O)N1CCC(N2C(=O)c3ccccc3C2Nc2cccnc2)CC1` (stereo not given), 85.6%; for `CCCCCCNS(=O)(=O)c1ccc(Cl)s1`, 87.8%.
Same read-out and setting: with `COC(=O)c1cc(=O)n2c(-c3ccc(OC)cc3)csc2n1` the figure was 82.1%; with `COC(=O)/C=c1/s/c(=C(/C#N)C(=O)N2CCOCC2)n(-c2ccccc2)c1=O`, 99.6%; with `CCOc1ccc2[nH]cc(C(=O)N3CCN(CC)CC3)c(=O)c2c1`, 104%.
Consider `CCCCN(CCCNC(=O)C1CCN(S(=O)(=O)CC)CC1)c1ccccc1`, for which the viability was determined as 98.2%.
For the compound `COc1ccc(-c2nnn(CCc3nn[nH]n3)n2)cc1OC`, the viability was found to be 99.2%.
Still for that read-out and setting: for `CCCCC(=NCCO)C1=C(O)C(C(=O)OC)C(C)(C)CC1=O` (stereo not given) the value was 90.5%; for `COC1CCCCC1NS(=O)(=O)c1ccccc1` (stereo not given), 96.2%.
The same measure, in the same setting: for `Nc1c(N2CCCCC2)c(=O)[nH]c(=O)n1-c1ccccc1` the value was 95.3%; for `O=C(CN1C(=O)CCSc2ccccc21)Nc1ccc2c(c1)OCO2`, 103%; for `Cc1cc(C)c2oc(=O)cc(CN3CCOCC3)c2c1`, 87.9%.
`OCc1nc2ccccc2n1CCCOc1ccccc1`: the viability is 85.9%.
As to `CC(C)(C)c1ccc2c(c1)OCC(C(=O)O)O2` (stereo not given), the viability was found to be 96.3%.
Still for that read-out and setting: for `O=C1C2C3C=CC(C3=C3CCCCC3)C2C(=O)N1c1ccccc1` (stereo not given) the value was 94.7%; for `CCCN1C(=O)c2cc(C(=O)O)ccc2C1O` (stereo not given), 84.1%.

For orientation: viability means a read-out of living cells in per cent, often relative to untreated cells.
